# Many of the other results were omitted from the sample, so the strongest signals are more common in it than they were.
# Assays:
# Assay in all cases: glycan array binding signal (z-score within array); higher = stronger binding
# Settings in all cases: glycan notation: IUPAC condensed, linker removed; mutation: N224Q
# Fuc(a1-2)Gal = biological target: Fuc(a1-2)Gal
# Method in brief: (§1)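 Columns mapping to the same glycan were averaged after glycan names were converted to IUPAC-condensed notation. The data come from 3228 arrays in the Consortium for Functional Glycomics database, limited to those with an available protein sequence. Binding is reported as a within-array Z-score averaged across arrays of one protein sequence and across linkers.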
# [1] = biological target: Fuc(a1-2)Gal(b1-3)GlcNAc(b1-3)GalNAc
# Method in brief: as §1
# [2] = biological target: Fuc(a1-2)Gal(b1-3)[Fuc(a1-4)]GlcNAc(b1-2)Man(a1-3)[Fuc(a1-2)Gal(b1-3)[Fuc(a1-4)]GlcNAc(b1-2)Man(a1-6)]Man(b1-4)GlcNAc(b1-4)[Fuc(a1-6)]GlcNAc(b1-4)[Fuc(a1-6)]GlcNAc
# Method in brief: as §1
# Fuc(a1-2)Gal(b1-4)Glc6S = biological target: Fuc(a1-2)Gal(b1-4)Glc6S
# Method in brief: as §1
# [3] = biological target: Fuc(a1-2)Gal(b1-4)GlcNAc(b1-3)Gal(b1-4)GlcNAc(b1-2)Man(a1-3)[Fuc(a1-2)Gal(b1-4)GlcNAc(b1-3)Gal(b1-4)GlcNAc(b1-2)Man(a1-6)]Man(b1-4)GlcNAc(b1-4)GlcNAc
# Method in brief: as §1
# [4] = biological target: Fuc(a1-2)Gal(b1-4)[Fuc(a1-3)]GlcNAc
# Method in brief: as §1
# [5] = biological target: Fuc(a1-2)Gal(b1-4)[Fuc(a1-3)]GlcNAc(b1-3)Gal(b1-4)[Fuc(a1-3)]GlcNAc
# Method in brief: as §1
# [6] = biological target: Fuc(a1-2)Gal(b1-4)[Fuc(a1-3)]GlcNAc(b1-3)Gal(b1-4)[Fuc(a1-3)]GlcNAc(b1-3)Gal(b1-4)[Fuc(a1-3)]GlcNAc
# Method in brief: as §1
# Fuc(a1-2)Gal6S(b1-4)Glc = biological target: Fuc(a1-2)Gal6S(b1-4)Glc
# Method in brief: as §1
# [7] = biological target: Fuc(a1-2)[Gal(a1-3)]Gal(b1-4)GlcNAc(b1-2)Man
# Method in brief: as §1
# [8] = biological target: Fuc(a1-2)[Gal(a1-3)]Gal(b1-4)GlcNAc(b1-2)Man(a1-3)[Fuc(a1-2)[Gal(a1-3)]Gal(b1-4)GlcNAc(b1-2)Man(a1-6)]Man(b1-4)GlcNAc(b1-4)[Fuc(a1-6)]GlcNAc
# Method in brief: as §1
# [9] = biological target: Fuc(a1-2)[Gal(a1-4)]Gal(b1-4)GlcNAc
# Method in brief: as §1
# [10] = biological target: Fuc(a1-2)[GalNAc(a1-3)]Gal
# Method in brief: as §1
# [11] = biological target: Fuc(a1-2)[GalNAc(a1-3)]Gal(b1-4)Glc
# Method in brief: as §1
# [12] = biological target: Fuc(a1-2)[GalNAc(a1-3)]Gal(b1-4)GlcNAc(b1-3)GalNAc
# Method in brief: as §1
# [13] = biological target: Fuc(a1-2)[GalNAc(a1-4)]Gal(b1-4)GlcNAc
# Method in brief: as §1
# Fuc(a1-3)GlcNAc = biological target: Fuc(a1-3)GlcNAc
# Method in brief: as §1
# [14] = biological target: Fuc(a1-3)[Gal(b1-4)]GlcNAc(b1-2)Man
# Method in brief: as §1
# [15] = biological target: Fuc(a1-3)[Gal(b1-4)]GlcNAc(b1-3)Gal(b1-4)[Fuc(a1-3)]GlcNAc
# Method in brief: as §1
# [16] = biological target: Fuc(a1-3)[Gal(b1-4)]GlcNAc(b1-6)[Gal(b1-3)GlcNAc(b1-3)]Gal(b1-4)Glc
# Method in brief: as §1
# [17] = biological target: Fuc(a1-3)[Gal(b1-4)]GlcNAc6S
# Method in brief: as §1
# Fuc(a1-4)GlcNAc = biological target: Fuc(a1-4)GlcNAc
# Method in brief: as §1
# Fuc(b1-3)GlcNAc = biological target: Fuc(b1-3)GlcNAc
# Method in brief: as §1
# [18] = biological target: Gal(b1-3)GalNAc(a1-3)[Fuc(a1-2)]Gal(b1-4)Glc
# Method in brief: as §1
# [19] = biological target: Gal(b1-3)GlcNAc(b1-2)[Gal(b1-3)GlcNAc(b1-6)]Man(a1-6)[Gal(b1-3)GlcNAc(b1-2)Man(a1-3)]Man(b1-4)GlcNAc(b1-4)GlcNAc
# Method in brief: as §1
# [20] = biological target: Gal(b1-3)GlcNAc(b1-6)Gal(b1-4)GlcNAc
# Method in brief: as §1
# Gal(b1-3)GlcNAc6S = biological target: Gal(b1-3)GlcNAc6S
# Method in brief: as §1
# Gal(b1-4)GlcNAc = biological target: Gal(b1-4)GlcNAc
# Method in brief: as §1
# [21] = biological target: Gal(b1-4)GlcNAc(b1-2)Man(a1-3)[Gal(b1-4)GlcNAc(b1-2)Man(a1-6)]Man(b1-4)GlcNAc(b1-4)GlcNAc
# Method in brief: as §1
# [22] = biological target: Gal(b1-4)GlcNAc(b1-2)Man(a1-3)[Gal(b1-4)GlcNAc(b1-2)Man(a1-6)]Man(b1-4)GlcNAc(b1-4)[Fuc(a1-6)]GlcNAc
# Method in brief: as §1
# [23] = biological target: Gal(b1-4)GlcNAc(b1-3)Gal(b1-4)GlcNAc(b1-3)Gal(b1-4)GlcNAc(b1-3)Gal(b1-4)GlcNAc(b1-2)[Gal(b1-4)GlcNAc(b1-3)Gal(b1-4)GlcNAc(b1-3)Gal(b1-4)GlcNAc(b1-3)Gal(b1-4)GlcNAc(b1-6)]Man(a1-6)[Gal(b1-4)GlcNAc(b1-3)Gal(b1-4)GlcNAc(b1-3)Gal(b1-4)GlcNAc(b1-3)Gal(b1-4)GlcNAc(b1-2)Man(a1-3)]Man(b1-4)GlcNAc(b1-4)[Fuc(a1-6)]GlcNAc
# Method in brief: as §1
# Gal3S(b1-4)Glc = biological target: Gal3S(b1-4)Glc
# Method in brief: as §1
# [24] = biological target: GlcNAc(a1-4)Gal(b1-4)GlcNAc(b1-3)Gal(b1-4)Glc
# Method in brief: as §1
# [25] = biological target: GlcNAc(b1-3)Gal(b1-4)GlcNAc(b1-3)Gal(b1-4)GlcNAc(b1-2)Man(a1-3)[GlcNAc(b1-3)Gal(b1-4)GlcNAc(b1-3)Gal(b1-4)GlcNAc(b1-2)Man(a1-6)]Man(b1-4)GlcNAc(b1-4)[Fuc(a1-6)]GlcNAc
# Method in brief: as §1
# [26] = biological target: GlcNAc(b1-3)Gal(b1-4)GlcNAc(b1-3)Gal(b1-4)GlcNAc(b1-3)Gal(b1-4)GlcNAc(b1-2)[GlcNAc(b1-3)Gal(b1-4)GlcNAc(b1-3)Gal(b1-4)GlcNAc(b1-3)Gal(b1-4)GlcNAc(b1-6)]Man(a1-6)[GlcNAc(b1-3)Gal(b1-4)GlcNAc(b1-3)Gal(b1-4)GlcNAc(b1-3)Gal(b1-4)GlcNAc(b1-2)Man(a1-3)]Man(b1-4)GlcNAc(b1-4)[Fuc(a1-6)]GlcNAc
# Method in brief: as §1
# [27] = biological target: GlcNAc(b1-3)Gal(b1-4)GlcNAc(b1-3)Gal(b1-4)GlcNAc(b1-3)Gal(b1-4)GlcNAc(b1-3)Gal(b1-4)GlcNAc(b1-2)Man(a1-3)[GlcNAc(b1-3)Gal(b1-4)GlcNAc(b1-3)Gal(b1-4)GlcNAc(b1-3)Gal(b1-4)GlcNAc(b1-3)Gal(b1-4)GlcNAc(b1-2)Man(a1-6)]Man(b1-4)GlcNAc(b1-4)[Fuc(a1-6)]GlcNAc
# Method in brief: as §1
# [28] = biological target: GlcNAc(b1-3)[GlcNAc(b1-6)]Gal(b1-4)GlcNAc
# Method in brief: as §1
# GlcNAc(b1-6)GalNAc = biological target: GlcNAc(b1-6)GalNAc
# Method in brief: as §1
# [29] = biological target: Man(a1-2)Man(a1-3)[Man(a1-2)Man(a1-6)]Man(a1-6)[Man(a1-2)Man(a1-2)Man(a1-3)]Man(b1-4)GlcNAc(b1-4)GlcNAc
# Method in brief: as §1
# [30] = biological target: Neu5Ac(a2-3)Gal(b1-3)GlcNAc(b1-2)Man
# Method in brief: as §1
# [31] = biological target: Neu5Ac(a2-3)Gal(b1-4)GlcNAc(b1-2)[Neu5Ac(a2-3)Gal(b1-4)GlcNAc(b1-4)]Man(a1-3)[GlcNAc(b1-4)][Neu5Ac(a2-3)Gal(b1-4)GlcNAc(b1-2)[Neu5Ac(a2-3)Gal(b1-4)GlcNAc(b1-6)]Man(a1-6)]Man(b1-4)GlcNAc(b1-4)GlcNAc
# Method in brief: as §1
# [32] = biological target: Neu5Ac(a2-3)Gal(b1-4)GlcNAc(b1-3)Gal(b1-4)[Fuc(a1-3)]GlcNAc
# Method in brief: as §1
# [33] = biological target: Neu5Ac(a2-3)Gal(b1-4)[Fuc(a1-3)]GlcNAc
# Method in brief: as §1
# [34] = biological target: Neu5Ac(a2-3)Gal(b1-4)[Fuc(a1-3)]GlcNAc(b1-2)Man
# Method in brief: as §1
# Neu5Ac(a2-6)Gal = biological target: Neu5Ac(a2-6)Gal
# Method in brief: as §1
# [35] = biological target: Neu5Ac(a2-6)Gal(b1-4)GlcNAc(b1-2)[Neu5Ac(a2-6)Gal(b1-4)GlcNAc(b1-6)]Man(a1-6)[Neu5Ac(a2-6)Gal(b1-4)GlcNAc(b1-2)Man(a1-3)][GlcNAc(b1-4)]Man(b1-4)GlcNAc(b1-4)GlcNAc
# Method in brief: as §1
# [36] = biological target: Neu5Ac(a2-6)Gal(b1-4)GlcNAc(b1-3)Gal(b1-3)GlcNAc
# Method in brief: as §1
# [37] = biological target: Neu5Ac(a2-6)GalNAc(b1-4)GlcNAc
# Method in brief: as §1
# [38] = biological target: Neu5Ac(a2-6)GlcNAc(b1-4)GlcNAc
# Method in brief: as §1
# [39] = biological target: Neu5Gc(a2-3)Gal(b1-4)[Fuc(a1-3)]GlcNAc
# Method in brief: as §1
binder,measurement,setting,value
AAL (Aleuria aurantia) (protein) MPTEFLYTSKIAAISWAATGGRQQRVYFQDLNGKIREAQRGGDNPWTGGSSQNVIGEAKLFSPLAAVTWKSAQGIQIRVYCVNKDNILSEFVYDGSKWITGQLGSVGVKVGSNSKLAALQWGGSESAPPNIRVYYQKSNGSGSSIHEYVWSGKWTAGASFGSTVPGTGIGATAIGPGRLRIYYQATDNKIREHCWDSNSWYVGGFSASASAGVSIAAISWGSTPQIRVYWQKGREELYEAAYGGSWNTPGQIKDASRPTPSLPDTFIAANSSGNIDISVFFQASGVSLQQWQWISGKGWSIGAVVPTGTPAGW,glycan array binding signal (z-score),Fuc(a1-2)Gal,4.67
same,glycan array binding signal (z-score),[1],-0.263
same,glycan array binding signal (z-score),[2],0.006
same,glycan array binding signal (z-score),Fuc(a1-2)Gal(b1-4)Glc6S,2.29
same,glycan array binding signal (z-score),[3],6.34
same,glycan array binding signal (z-score),[4],3.69
same,glycan array binding signal (z-score),[5],3.57
same,glycan array binding signal (z-score),[6],3.95
same,glycan array binding signal (z-score),Fuc(a1-2)Gal6S(b1-4)Glc,3.32
same,glycan array binding signal (z-score),[7],-0.285
same,glycan array binding signal (z-score),[8],-0.153
same,glycan array binding signal (z-score),[9],5.8
same,glycan array binding signal (z-score),[10],0.989
same,glycan array binding signal (z-score),[11],-0.309
same,glycan array binding signal (z-score),[12],-0.32
same,glycan array binding signal (z-score),[13],5.38
same,glycan array binding signal (z-score),Fuc(a1-3)GlcNAc,3.92
same,glycan array binding signal (z-score),[14],-0.29
same,glycan array binding signal (z-score),[15],1.96
same,glycan array binding signal (z-score),[16],0.019
same,glycan array binding signal (z-score),[17],-0.274
same,glycan array binding signal (z-score),Fuc(a1-4)GlcNAc,6.22
same,glycan array binding signal (z-score),Fuc(b1-3)GlcNAc,4.57
same,glycan array binding signal (z-score),[18],-0.303
same,glycan array binding signal (z-score),[19],-0.296
same,glycan array binding signal (z-score),[20],-0.317
same,glycan array binding signal (z-score),Gal(b1-3)GlcNAc6S,-0.309
same,glycan array binding signal (z-score),Gal(b1-4)GlcNAc,-0.324
same,glycan array binding signal (z-score),[21],-0.316
same,glycan array binding signal (z-score),[22],-0.216
same,glycan array binding signal (z-score),[23],-0.229
same,glycan array binding signal (z-score),Gal3S(b1-4)Glc,-0.321
same,glycan array binding signal (z-score),[24],-0.318
same,glycan array binding signal (z-score),[25],2.92
same,glycan array binding signal (z-score),[26],-0.085
same,glycan array binding signal (z-score),[27],1.97
same,glycan array binding signal (z-score),[28],-0.322
same,glycan array binding signal (z-score),GlcNAc(b1-6)GalNAc,-0.325
same,glycan array binding signal (z-score),[29],-0.312
same,glycan array binding signal (z-score),[30],-0.311
same,glycan array binding signal (z-score),[31],-0.327
same,glycan array binding signal (z-score),[32],-0.32
same,glycan array binding signal (z-score),[33],0.758
same,glycan array binding signal (z-score),[34],0.186
same,glycan array binding signal (z-score),Neu5Ac(a2-6)Gal,-0.314
same,glycan array binding signal (z-score),[35],-0.303
same,glycan array binding signal (z-score),[36],-0.324
same,glycan array binding signal (z-score),[37],-0.323
same,glycan array binding signal (z-score),[38],-0.327
same,glycan array binding signal (z-score),[39],0.052

# Source: the supplement of paper PMC8728848
